{
  "source": "PubChem BioAssay (EPA / NIEHS)",
  "key": {"[1]": {"tested_on": "5-hydroxytryptamine receptor 2C (pig)", "assay": "NVS_GPCR_p5HT2C: NovaScreen (NVS) G Protein-Coupled Receptor Assay for pig Serotonin, 5-Hydroxytryptamine Receptor 2C (5HT2C) (AID 2283288)", "procedure,_shortened": "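Pig choroid plexus membranes; radioligand competitive binding, filter-based scintillation counting, read 1 h after dosing. Primary screen in duplicate at 25 uM; actives then run as concentration series; loss of signal versus DMSO baseline.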"}, "[2]": {"biological_target": "human Thromboxane A2 Receptor (TXA2), TBXA2R (gene 6915) (UniProt P21731)", "sequence (P21731 whole entry, looked up)": "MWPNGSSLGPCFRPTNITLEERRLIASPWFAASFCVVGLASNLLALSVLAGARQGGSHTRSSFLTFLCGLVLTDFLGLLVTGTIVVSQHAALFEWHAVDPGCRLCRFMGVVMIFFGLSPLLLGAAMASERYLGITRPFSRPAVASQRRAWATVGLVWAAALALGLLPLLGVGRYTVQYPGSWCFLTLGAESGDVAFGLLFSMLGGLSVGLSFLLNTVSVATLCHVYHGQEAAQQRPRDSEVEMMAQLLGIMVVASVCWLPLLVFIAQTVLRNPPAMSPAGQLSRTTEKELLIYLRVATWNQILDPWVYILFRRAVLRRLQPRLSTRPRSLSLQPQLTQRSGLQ", "assay": "NVS_GPCR_hTXA2: NovaScreen (NVS) G Protein-Coupled Receptor Assay for human Thromboxane A2 Receptor (TXA2) (AID 2283282)", "procedure,_shortened": "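Human platelet membranes tested for radioligand displacement by filtration and scintillation counting 1 h post-dose. Screened in duplicate at 25 uM; activity fitted as signal loss relative to DMSO.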"}, "[3]": {"biological_target": "human Opioid Receptor Mu (Opiate Mu), OPRM1 (gene 4988) (UniProt P35372)", "sequence (P35372 whole entry, looked up)": "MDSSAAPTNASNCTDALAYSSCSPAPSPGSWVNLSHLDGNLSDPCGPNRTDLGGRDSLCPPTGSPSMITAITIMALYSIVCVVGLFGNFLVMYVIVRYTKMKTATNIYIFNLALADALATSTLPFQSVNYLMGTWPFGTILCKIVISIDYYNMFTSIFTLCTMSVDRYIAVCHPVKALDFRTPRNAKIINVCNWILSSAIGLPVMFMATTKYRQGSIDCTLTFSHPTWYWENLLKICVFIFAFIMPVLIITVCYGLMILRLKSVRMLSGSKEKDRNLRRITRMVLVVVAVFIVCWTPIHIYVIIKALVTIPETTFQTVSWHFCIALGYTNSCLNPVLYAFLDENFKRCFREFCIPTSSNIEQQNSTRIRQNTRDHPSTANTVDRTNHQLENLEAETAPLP", "assay": "NVS_GPCR_hOpiate_mu: NovaScreen (NVS) G Protein-Coupled Receptor Assay for human Opioid Receptor Mu (Opiate Mu) (AID 2283290);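 note: hits lower bound tracer signal versus DMSO meaning displacement of the ligand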", "procedure,_shortened": "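Cell-free radioligand binding to membranes from CHO cells expressing the receptor; bound tracer measured by filter-based scintillation counting 2.5 hours after dosing. Loss of signal versus DMSO baseline reflects displacement; primary screen at 25 uM in duplicate, actives followed up in concentration series.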"}, "[4]": {"biological_target": "mouse Cholecystokinin, CCK1 Receptor (CCKA), Cckar (gene 12425) (UniProt O08786)", "sequence (O08786 whole entry, looked up)": "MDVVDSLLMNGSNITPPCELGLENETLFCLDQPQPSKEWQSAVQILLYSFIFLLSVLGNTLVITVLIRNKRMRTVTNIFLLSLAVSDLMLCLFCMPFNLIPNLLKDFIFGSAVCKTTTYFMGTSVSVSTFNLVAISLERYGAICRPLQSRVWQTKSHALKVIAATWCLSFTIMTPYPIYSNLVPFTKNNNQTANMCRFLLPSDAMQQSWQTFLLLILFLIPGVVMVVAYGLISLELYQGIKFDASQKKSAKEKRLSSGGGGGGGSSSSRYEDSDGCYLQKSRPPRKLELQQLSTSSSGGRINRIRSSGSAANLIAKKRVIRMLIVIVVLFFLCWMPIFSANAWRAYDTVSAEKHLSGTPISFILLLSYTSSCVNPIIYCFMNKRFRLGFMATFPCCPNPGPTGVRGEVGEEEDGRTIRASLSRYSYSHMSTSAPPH", "assay": "NVS_GPCR_mCCKAPeripheral: NovaScreen (NVS) G Protein-Coupled Receptor Assay for mouse Cholecystokinin, CCK1 Receptor (CCKA) (AID 2283285)", "procedure,_shortened": "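Radioligand competitive displacement on mouse pancreatic membranes, 2 h incubation; filter-based scintillation counting, loss of signal versus DMSO. Single-concentration screen at 25 uM in duplicate, actives retested in concentration-response up to 50 uM.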"}, "[5]": {"biological_target": "rat Adrenergic, Alpha 1, Non-selective Receptor (Adra1), Adra1a (gene 29412) (UniProt P43140)", "sequence (P43140 whole entry, looked up)": "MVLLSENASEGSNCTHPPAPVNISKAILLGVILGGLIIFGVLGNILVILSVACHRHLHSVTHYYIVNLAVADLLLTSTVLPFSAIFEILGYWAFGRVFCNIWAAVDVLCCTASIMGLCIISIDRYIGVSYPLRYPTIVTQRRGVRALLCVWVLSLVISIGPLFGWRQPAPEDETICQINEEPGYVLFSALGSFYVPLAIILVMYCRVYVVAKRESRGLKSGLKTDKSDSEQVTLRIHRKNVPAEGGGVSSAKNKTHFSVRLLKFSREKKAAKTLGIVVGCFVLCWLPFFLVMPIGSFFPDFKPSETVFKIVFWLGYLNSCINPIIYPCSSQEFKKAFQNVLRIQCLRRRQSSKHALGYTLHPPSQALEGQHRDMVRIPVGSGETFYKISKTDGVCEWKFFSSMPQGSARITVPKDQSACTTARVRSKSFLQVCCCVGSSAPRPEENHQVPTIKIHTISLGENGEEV", "assay": "NVS_GPCR_rAdra1_NonSelective: NovaScreen (NVS) G Protein-Coupled Receptor Assay for rat Adrenergic, Alpha 1, Non-selective Receptor (Adra1) (AID 2283289)", "procedure,_shortened": "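Rat forebrain membranes; radioligand displacement read by filter-based scintillation counting 1 h after dosing. Primary screen in duplicate at 25 uM; hits (e.g. ≥30% inhibition) rerun as concentration–response to 50 uM max. Fitted versus DMSO.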"}, "[6]": {"biological_target": "human Vasopressin 1A Receptor (V1A), AVPR1A (gene 552) (UniProt P37288)", "sequence (P37288 whole entry, looked up)": "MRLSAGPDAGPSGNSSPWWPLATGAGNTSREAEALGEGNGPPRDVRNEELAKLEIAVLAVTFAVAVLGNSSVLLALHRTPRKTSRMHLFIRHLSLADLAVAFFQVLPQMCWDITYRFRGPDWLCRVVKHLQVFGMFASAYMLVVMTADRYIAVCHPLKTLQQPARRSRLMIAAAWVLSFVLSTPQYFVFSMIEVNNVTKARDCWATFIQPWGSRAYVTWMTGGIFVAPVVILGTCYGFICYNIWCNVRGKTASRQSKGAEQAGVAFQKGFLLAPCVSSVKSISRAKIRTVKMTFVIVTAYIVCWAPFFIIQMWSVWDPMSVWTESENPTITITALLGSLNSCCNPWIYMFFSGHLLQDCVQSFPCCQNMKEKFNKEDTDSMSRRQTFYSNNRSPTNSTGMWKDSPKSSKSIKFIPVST", "assay": "NVS_GPCR_hV1A: NovaScreen (NVS) G Protein-Coupled Receptor Assay for human Vasopressin 1A Receptor (V1A) (AID 2283284)", "procedure,_shortened": "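Cell-free radioligand displacement on human platelet preparations, 1.5 h incubation, filter-based scintillation counting. Chemicals first tested in duplicate at 25 uM; actives then run in concentration-response up to 50 uM, loss of signal fitted against DMSO.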"}, "[7]": {"tested_on": "rabbit Platelet Activating Factor Receptor (PAF), gene 100354046", "assay": "NVS_GPCR_rabPAF: NovaScreen (NVS) G Protein-Coupled Receptor Assay for rabbit Platelet Activating Factor Receptor (PAF) (AID 2283287)", "procedure,_shortened": "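Rabbit platelet membrane preparation; radioligand displacement read by filter-based scintillation counting 1 h after dosing, loss of signal versus DMSO. Primary screen in duplicate at 25 uM, actives followed up in concentration series.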"}},
  "note": "Results filed as inconclusive are left out. The source made the active and inactive calls. Rule for the calls: active = hit-call score of the fitted dose curve at least 0.9, where 1 is the maximum; inconclusive = response in the unintended direction; inactive = score below 0.9.",
  "data": [
    {"smiles": "O=c1ccc2ccccc2o1", "values": [
      {"measurement": "outcome", "setting": "[1]", "value": "inactive"}
    ]},
    {"smiles": "CN(C[C@@H](CC[N+]12CCC(C3CCCCC3)(CC1)CC2)c1ccc(Cl)c(Cl)c1)C(=O)c1cc(C(F)(F)F)cc(C(F)(F)F)c1", "values": [
      {"measurement": "AC50", "setting": "[2]", "value": "25 µM (active)"},
      {"measurement": "AC50", "setting": "[1]", "value": "25 µM (active)"},
      {"measurement": "AC50", "setting": "[3]", "value": "2.11 µM (active)"}
    ]},
    {"smiles": "CCCCCCCCOC(=O)c1cc(O)c(O)c(O)c1", "values": [
      {"measurement": "AC50", "setting": "[3]", "value": "18 µM (active)"}
    ]},
    {"smiles": "CC(C)(C)c1csc(-c2cc3cc(OCc4ccccc4CC(=O)O)ccc3o2)n1", "values": [
      {"measurement": "outcome", "setting": "[4]", "value": "inactive"}
    ]},
    {"smiles": "Oc1ccc2ccccc2c1", "values": [
      {"measurement": "AC50", "setting": "[1]", "value": "9.86 µM (active)"}
    ]},
    {"smiles": "Clc1cc(Cl)c2c(c1)N=C1CCCCCN1C2", "values": [
      {"measurement": "AC50", "setting": "[5]", "value": "6.44 µM (active)"}
    ]},
    {"smiles": "c1ccc2n[nH]nc2c1", "values": [
      {"measurement": "outcome", "setting": "[1]", "value": "inactive"}
    ]},
    {"smiles": "Cc1cc2c(cc1C(F)(F)F)N(C(=O)Nc1ccc(Oc3cccnc3C)nc1)CC2", "values": [
      {"measurement": "AC50", "setting": "[4]", "value": "13.3 µM (active)"},
      {"measurement": "AC50", "setting": "[1]", "value": "0.00211 µM (active)"},
      {"measurement": "outcome", "setting": "[3]", "value": "inactive"}
    ]},
    {"smiles": "CC(C)(C)c1cc(/C=C2\\SC(N)=NC2=O)cc(C(C)(C)C)c1O", "values": [
      {"measurement": "outcome", "setting": "[1]", "value": "inactive"}
    ]},
    {"smiles": "CCN(Cc1cccnc1)C(=O)c1cccc(Cl)c1[C@]1(C)C(=O)N(Cc2ccc(OC)cc2OC)c2ccc(Cl)cc21", "values": [
      {"measurement": "AC50", "setting": "[2]", "value": "6.61 µM (active)"},
      {"measurement": "outcome", "setting": "[6]", "value": "inactive"},
      {"measurement": "AC50", "setting": "[7]", "value": "1.68 µM (active)"},
      {"measurement": "AC50", "setting": "[5]", "value": "11.4 µM (active)"},
      {"measurement": "AC50", "setting": "[3]", "value": "1.48 µM (active)"}
    ]},
    {"smiles": "CCCCCCCCCCCC[N+](C)(C)C", "values": [
      {"measurement": "outcome", "setting": "[6]", "value": "inactive"},
      {"measurement": "AC50", "setting": "[4]", "value": "20.6 µM (active)"},
      {"measurement": "AC50", "setting": "[7]", "value": "9.15 µM (active)"},
      {"measurement": "AC50", "setting": "[1]", "value": "25 µM (active)"},
      {"measurement": "outcome", "setting": "[3]", "value": "inactive"}
    ]}
  ]
}
